# POLH inh = blocks human DNA polymerase eta activity. Q9Y253. recombinant Pol eta, fluorescent DNA replication assay. Potency, µM (top dose mostly 114 µM), without a hit: at the highest dose activity change, negative = inhibition, actives largely listed as inhibitors. 390,000 tested, 1.2% active. AID 588591; further: on the % scale 0 is the no-effect control and ±100 the full control effect
# Target sequence (Q9Y253 whole entry, looked up): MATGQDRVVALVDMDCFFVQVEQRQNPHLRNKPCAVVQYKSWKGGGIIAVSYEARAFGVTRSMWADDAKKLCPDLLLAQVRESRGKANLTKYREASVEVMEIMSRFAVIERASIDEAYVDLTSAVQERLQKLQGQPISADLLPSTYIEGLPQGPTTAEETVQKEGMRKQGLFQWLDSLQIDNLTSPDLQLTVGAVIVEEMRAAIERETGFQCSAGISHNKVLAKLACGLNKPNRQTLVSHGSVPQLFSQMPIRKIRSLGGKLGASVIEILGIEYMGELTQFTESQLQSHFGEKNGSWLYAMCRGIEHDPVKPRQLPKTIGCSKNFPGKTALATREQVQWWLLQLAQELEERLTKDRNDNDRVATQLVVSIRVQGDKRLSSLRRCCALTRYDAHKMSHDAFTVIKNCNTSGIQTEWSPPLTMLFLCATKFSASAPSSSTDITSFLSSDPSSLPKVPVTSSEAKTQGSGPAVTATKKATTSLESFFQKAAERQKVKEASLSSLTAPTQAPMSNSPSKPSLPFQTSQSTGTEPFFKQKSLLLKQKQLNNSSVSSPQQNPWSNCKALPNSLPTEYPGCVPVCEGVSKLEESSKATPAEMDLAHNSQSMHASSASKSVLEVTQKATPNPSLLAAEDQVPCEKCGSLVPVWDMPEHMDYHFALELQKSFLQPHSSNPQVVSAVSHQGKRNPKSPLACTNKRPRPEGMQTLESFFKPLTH
#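 Pol eta at 10 nM preincubated with compounds 15 min at room temperature; reaction started with fluorescent substrate (50 nM final) and read kinetically at 0 and 10 min.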
# Pol iota inh = inhibitors of human DNA polymerase iota; Pol iota fluorescent replication assay, 10 min; Potency, µM (titrated, usually from 115 µM), without a hit: at the top dose activity, negative = inhibition, actives largely listed as inhibitors; 390,000 tested, 1% active; AID 588590
#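 Fluorescent replication assay read twice, at 0 min and 10 min after adding 50 nM (final) substrate. Enzyme (10 nM) and compounds were first incubated 15 min at room temperature; enzyme-free buffer wells were negative controls.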
# WRN helicase inh = WRN helicase (human) inhibition; Q14191; WRN helicase unwinding, fluorescent forked duplex, kinetic; Potency, µM (series often up to 114 µM), for the others: at the top dose activity change, negative = inhibition, hits mostly inhibitors; 360,000 tested, 0.46% active; further: on the % scale 0 is the no-effect control and ±100 the full control effect; nearly all actives have a fitted effect of over 55% in size
#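 Fluorescence dequenching readout, ex 525 nm/em 598 nm, kinetic mode: forked duplex DNA (100 nM final) with adjacent fluorophore and quencher unwound by WRN (20 nM final) with 2 mM ATP. Compound preincubation 15 min, room temperature.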
# Pol kappa inh = blocks human DNA polymerase kappa activity | purified Pol kappa, fluorescent DNA synthesis assay, 10 min | Potency, µM (series often up to 107 µM), inactives show top-dose activity, negative = inhibition, most hits filed as inhibitors | 400,000 tested, 0.53% active | AID 588579; further: on the % scale 0 is the no-effect control and ±100 the full control effect
#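 Here, compound and 10 nM enzyme are combined for 15 min at room temperature; adding 50 nM substrate (final) starts DNA synthesis, tracked by fluorescence at 0 and 10 min against buffer-only wells.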
# POLB inh = DNA polymerase beta (human) inhibition. Potency, µM (top dose mostly 114 µM), inactives show top-dose activity change, negative = inhibition, hits mostly inhibitors. AID 485314. Pol beta primer extension/strand displacement, fluorescence kinetic. P06746. 340,000 tested, 1.3% active; further: on the % scale 0 is the no-effect control and ±100 the full control effect
#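 Preincubation: enzyme (10 nM) with compound, 15 min, RT. Reaction: substrate added to 50 nM final. Reads: 0 and 10 min. Analysis: normalized, Hill fit.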
# FEN1 inh = inhibitors of human flap endonuclease 1; 390,000 tested, 0.35% active; P39748; Potency, µM (highest dose often 114 µM), inactives show top-dose activity change, negative = inhibition, most hits filed as inhibitors; AID 588795; Recombinant FEN1 flap cleavage, fluorescence, 15 min; further: on the % scale 0 is the no-effect control and ±100 the full control effect; nearly all actives have a fitted effect of over 65% in size
#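 Concentration–response screening of FEN1 (10 nM): 15 min compound preincubation at room temperature, reaction started with 50 nM substrate and read at 0 and 15 min. Corrected, normalized data were fitted by a four-parameter Hill equation.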
# * = called active by the depositor; u = inconclusive; x = not tested or not shown; ! = not active in a repeat; [ ] = dose if it differs, or a comment. Hits are enriched below; roughly 2.4% of the tested compounds scored in any of these assays. The call rests on the fitted dose curve; in most records, active means well fitted curve in the direction sought with a large enough effect; inconclusive means small, poorly fitted or top-dose-only effect, or another doubt; inactive means no such curve, though single readings can be large; an effect the other way counts as inactive or inconclusive. Potency means the concentration at half of the fitted maximal effect.
SMILES,POLH inh,Pol iota inh,WRN helicase inh,Pol kappa inh,POLB inh,FEN1 inh
C[C@]12CCC(=O)C=C1CC[C@@H]1[C@@H]2[C@@H](O)C[C@@]2(C)[C@H]1CC[C@]2(O)C(=O)COP(=O)(O)O,x,x,x,-6%[19.4 µM],x,x
COc1cccc(-c2n[nH]c(=S)n2Cc2ccco2)c1,35µM*,u,5%[11.6 µM],-94%,u,-13%
Cc1c(CCC(=O)O)c(=O)oc2cc(OCc3ccccc3Br)ccc12,-14%,-25%,u,-19%,50µM*,-31%
CC1(C)OC(=O)C2(Cc3ccccc3N3CCCC32)C(=O)O1 (stereo not drawn),x,79µM*,x,u,x,10%
COc1cc(C(c2c(C)[nH][nH]c2=O)c2c(C)[nH][nH]c2=O)ccc1OC(=O)c1ccccc1OC,8%,u,x,6%,-1%,-19%
CC(=O)Nc1ccc(/C=C/c2ccnc3ccccc23)cc1,x,20%,x,1%,x,-20%
O=C(Cc1cccs1)NC1C(=O)N2C(C(=O)[O-])=C(C[n+]3ccccc3)CSC12 (stereo not drawn),x,x,x,3.5µM*,x,x
O=C(O)CCc1ccc(-c2cccs2)n1NC(=O)c1ccc(O)cc1,89µM*,u,-17%[57.1 µM],u,u,-2%
CCN(CC)CCOc1ccc(Br)cc1,-1%,18%,-4%,-10%,4%,-5%
C[n+]1ccc(/C=C/c2ccc(F)cc2)c2ccccc21,x,-29%,x,-28%,x,-7%
O=C(Nc1ccc(Cl)cc1F)c1ccc(COc2c(F)c(F)c(F)c(F)c2F)o1,20µM*,-15%,-17%,-32%,45µM*,-2%
CN1/C(=C/C=C(C#N)C#N)C=Cc2ccccc21,-2%,79µM*,43%[11.6 µM],2%,-4%,13%
O=C(CSC1=Nc2ccccc2C2=NC(Cc3ccccc3)C(=O)N12)Nc1ccccc1F (stereo not drawn),-23%,5%,x,-2%[60.1 µM],1%,13%
Cc1cccc2[nH]cc(/C=C3/C=Nc4ccccc43)c12,x,45%,x,-22%,x,-4%
Cc1cc(C)cc(NC(=O)CSCn2nnc3c(=O)[nH]c(Cc4ccc(F)cc4)nc32)c1,u,79µM*,x,79µM*,40µM*,u
O=S(=O)(c1ccc(NC(=S)N/N=C/c2ccc(O)c(O)c2)cc1)N1CCOCC1,-3%,20µM*,-27%,u,-27%,0%
Nc1nc(NCc2ccc(Cl)cc2)c2[nH]cnc2n1,x,27%,x,-1%,x,-13%
Cc1ccn2c(=O)nc(SCC(=O)Nc3ccc4c(c3)OCO4)nc2c1,u,35µM*,-35%,-24%,x,-1%
COc1ccc(-c2nn3c(-c4cc(-c5ccccc5)n[nH]4)nnc3s2)cc1,x,-10%,x,2%,x,u
C/C=C/C=C/C(=O)N1CC2(CC(c3cccc(NC(=O)/C=C/C)c3)=NO2)C[C@@H]1C(N)=O (stereo partly drawn),u,40µM*,-17%[11.6 µM],u,-1%,-15%
Cc1cccc(N2CCN(C(=O)c3noc4c3COc3ccc(C)cc3-4)CC2C)c1 (stereo not drawn),-13%,50µM*!,-2%,u,2%,-10%
Cc1ccc(S(=O)(=O)N2CCN(c3nc(-c4ccncc4)nc4ccccc34)CC2)cc1,x,u,x,-10%,x,-7%
Cc1ccc2c(c1)C(=O)C1(O)CCN(c3ccccc3)C1=N2 (stereo not drawn),x,x,x,3%[19.4 µM],x,x
CCCn1c(NCc2ccco2)nc2c1c(=O)n(C)c(=O)n2C,u,u,-9%[57.1 µM],u,22µM*,3%
Fc1cccc(Nc2nc(-c3ccncc3)nc3ccccc23)c1,14µM*,u,u,-23%,13µM*,12%
SMILES,POLH inh,Pol iota inh,WRN helicase inh,Pol kappa inh,POLB inh,FEN1 inh
Cc1ccc(C)c(NC(=O)C2CCN(S(=O)(=O)c3c(C)noc3/C=C/c3cccs3)CC2)c1,0%,-25%,x,-1%,30%,-15%
COc1cccc(NC(=O)C/C(C)=N/NC(=O)c2ccccc2Cl)c1,2%,u,5%,10%,0%,-10%
c1ccc(CNc2ncnc3c2ncn3Cc2ccccc2)cc1,x,u,x,-25%,x,-23%
COc1ccc(S(=O)(=O)Nc2nc3ccccc3nc2Nc2ccc3c(c2)OCO3)cc1,x,x,x,x,2%,x
CC1CCN(C(=O)Nc2ccc3nc(-c4ccco4)c(-c4ccco4)nc3c2)CC1,x,14µM*,x,8.9µM*,x,16µM*
Cc1ccc(C2(SCC(N)C(=O)O)c3ccccc3-c3ccccc32)cc1 (stereo not drawn),22µM*,u,-12%,u,x,13%
O=C(CSc1ncnc2ccccc12)c1ccco1,14%,111%,-3%,-4%,-6%,0%
C/C=C\C=C/C(=O)Nc1cccc(C2=NOC3(C2)C[C@@H](C(N)=O)N(C(=O)/C=C/CC)C3)c1 (stereo partly drawn),22µM*,28µM*,u,u,5%,-14%
C=C(C)C(=O)Nc1cccc(C2=NOC3(C2)C[C@H](C(N)=O)N(C(=O)CC#N)C3)c1 (stereo partly drawn),20µM*,u,-32%,u,35µM*,-11%
Cc1ccc(S(=O)(=O)/N=C2\C=C(NS(=O)(=O)c3ccccc3)C(=O)c3ccccc32)c(C)c1,-3%,u,-22%,-9%,x,-2%
O=[N+]([O-])c1ccc(O)c(-c2nn[nH]n2)c1,-11%,u,79µM*,-9%,0%,0%
C[C@H](Cc1ccc(O)c(O)c1)[C@@H](C)Cc1ccc(O)c(O)c1,3.2µM*,1.8µM*!,x,1.7µM*,0.79µM*,x
CC[C@H](C)[C@H](N)C(=O)N[C@H]1CCC(=O)NCC(C(=O)N[C@@H](Cc2ccc(O)cc2)C(=O)N[C@@H](CCCNC(=N)N)C(=O)N[C@@H](CC(C)C)C(=O)N[C@@H](CCCNC(=N)N)C(=O)N[C@@H](Cc2ccc(O)cc2)C(N)=O)NC(=O)[C@@H]2CCCN2C(=O)[C@@H](NC(=O)[C@@H](N)[C@@H](C)CC)CCC(=O)NCC(C(=O)N[C@@H](Cc2ccc(O)cc2)C(=O)N[C@@H](CCCNC(=N)N)C(=O)N[C@@H](CC(C)C)C(=O)N[C@@H](CCCNC(=N)N)C(=O)N[C@@H](Cc2ccc(O)cc2)C(N)=O)NC(=O)[C@@H]2CCCN2C1=O (stereo partly drawn),x,x,x,13%[60.1 µM],x,x
O=c1cc(/N=C/c2coc3c(ccc4ccccc43)c2=O)[nH]c(=S)[nH]1,u,u,-4%,u,22µM*,-32%
O=C(Nc1cccnc1)c1cc(Br)c(Br)s1,-14%,37%,-6%,1%,x,2%
O=C(O)CC/C(=C\c1ccc(N2CCOCC2)c([N+](=O)[O-])c1)c1nc2ccccc2s1,-9%,6%,-3%,-7%,25%,-14%
CCN(CC)CCOC(=O)c1cccnc1,x,x,x,10%[19.4 µM],x,x
COc1ccc(Cl)cc1NC(=O)C1CCN(S(=O)(=O)c2ccc(F)cc2)CC1,-16%,89µM*,x,-38%,17%,u
CC(=O)O[C@@]12CO[C@@H]1C[C@H](O)[C@@]1(C)C(=O)[C@H](O)C3=C(C)[C@@H](OC(=O)C(O)[C@@H](NC(=O)OC(C)(C)C)c4ccccc4)C[C@@](O)([C@@H](OC(=O)c4ccccc4)[C@H]21)C3(C)C (stereo partly drawn),x,-10%,x,-3%[19.4 µM],x,3%
Fc1ccc(-c2ccnc3nc(N4CCOCC4)nn23)cc1,-12%,29%,0%,0%,0%,-13%
O=C(CCn1c(=O)c2sccc2n(Cc2ccccc2F)c1=O)NCc1ccc2c(c1)OCO2,-17%,2%,x,-17%,0%,3%

# Screening results as filed in PubChem BioAssay.
